Rows were chosen to be rich in hits. Some 1.7% of all compounds tested hit in one or more screens of this group.
Vif inh – inhibitors of HIV Vif; inhibition, % at 7.49 µM; 0.35% of 340,000 active; HEK293T cells, Vif self-association by quenched fluorescence, imaging, 24 h; AID 602346; in the data active = inhibition above about 50%, passing the limit was not always enough
aDG glyco act – increases alpha dystroglycan glycosylation. Pro5-aDG cells, alpha-DG glycosylation AlphaScreen (IIH6); 0% Pro5, 100% B10-LARGE cell signal. activation, % at 10 µM. 0.22% of 360,000 active. AID 624168;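 active = activation of at least 8% versus controls, or a plate z-score of at least 8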;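 note: Pro5 are CHO cells carrying HIG-tagged alpha-DG that lacks glycosylation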
ARNT TACC3 PPI – disrupts binding between human ARNT and TACC3; inhibition, % at 9.99 µM; AID 623870; 0.66% of 390,000 active; AlphaScreen His-ARNT PAS-B/GST-TACC3 binding, luminescence; TACC3 fragment carries E629A point mutation; Q9Y6A5;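 active = mean inhibition of replicates at least 50% and at least half of replicates each reaching 50%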;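 note: 0% = complete ARNT plus TACC3 wells and 100% = ARNT alone without TACC3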
Glyco luc inh – N-linked glycosylation inhibition; 0.23% of 360,000 active; reporter increase, % at 12.5 µM; AID 588692; D54 ERlucT glycosylation luciferase reporter, 24 h; percent of 100 nM tunicamycin response;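 active = mean luciferase reporter signal, scaled so untreated is 0 and the glycosylation-blocking control 100, at or above a set limit in every replicate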;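 note: luciferase carries N-glycosylation sites so blocking glycosylation raises the light; 0% = median of neutral control wells and 100% = median of 100 nM tunicamycin wells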
Cardio protect – modulators protecting cardiomyocytes from myocardial damage. protection from H2O2 cell death, % at 20 µM. 0.63% of 360,000 active. AID 588492. H9c2 cardiomyocytes, H2O2 injury protection, ATPLite, 2 h;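 active = compounds giving at least 50% protection of heart cells from peroxide-induced death in the single-dose screen, raw or plate-pattern-corrected value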;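 note: 0% = DMSO wells with peroxide and 100% = DMSO wells without peroxide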
* hit, by the source's call.

What do the screens show for `O=C(Nc1ccc(NC(=S)NC(=O)c2ccco2)cc1)c1ccccc1`?
Vif inh: 13; aDG glyco act: 0; ARNT TACC3 PPI: 1; Glyco luc inh: -3; Cardio protect: 4

How did CCOC(=O)c1cc2c(=O)n3ccccc3nc2n(Cc2ccco2)c1=NC(=O)c1cccnc1 do in these assays?
Vif inh: 14; aDG glyco act: 0; ARNT TACC3 PPI: 33; Glyco luc inh: -2; Cardio protect: 85*

Results for O=C1c2ccccc2NC(c2cn[nH]c2-c2ccccc2)N1O (stereo not given) ?
Vif inh: 7; aDG glyco act: 0; ARNT TACC3 PPI: 4; Glyco luc inh: -2; Cardio protect: 50*

Results for CC(C)(C)NC(=O)c1cccc(NC(=O)c2ccco2)c1 ?
Vif inh: 2; aDG glyco act: 0; ARNT TACC3 PPI: -6; Glyco luc inh: 1; Cardio protect: -5

How did O=C(C[C@H]1C[C@@H]2c3cc(NC(=O)Cc4ccncc4)ccc3O[C@@H]2[C@@H](CO)O1)NCCN1CCCCC1 do in these assays?
ARNT TACC3 PPI: 4

How did CNC(=O)C[C@H]1CC[C@@H]2[C@H](COC[C@@H](O)CN2C(=O)c2ccccn2)O1 do in these assays?
ARNT TACC3 PPI: -3

Results for COc1ccc(S(=O)(=O)Nc2ccc3c(c2)C(=O)N([C@H](C)CO)C[C@@H](C)[C@@H](CN(C)C(=O)NC2CCCCC2)O3)cc1 ?
ARNT TACC3 PPI: -8

Results for CC(C)NC(=O)N(C)C[C@H]1Oc2ccc(NS(=O)(=O)c3ccc(F)cc3)cc2C(=O)N([C@@H](C)CO)C[C@H]1C ?
ARNT TACC3 PPI: -7

Results for CCCCc1cc(=O)oc2cc(O)ccc12 ?
Vif inh: 30; aDG glyco act: 0; ARNT TACC3 PPI: -7; Glyco luc inh: -7; Cardio protect: 52*

What do the screens show for `O=C(NC(C(=O)N/N=C/c1cc([N+](=O)[O-])ccc1O)c1n[nH]c(=O)c2ccccc12)c1ccccc1` (stereo not given)?
Vif inh: 17; aDG glyco act: 0; ARNT TACC3 PPI: 68*; Glyco luc inh: 2; Cardio protect: 43

How did CCN1C(=S)SC(=O)C1=C1C=C(C)N(CCO)C(C)=C1 do in these assays?
Vif inh: active; aDG glyco act: 0; ARNT TACC3 PPI: 16; Glyco luc inh: -6; Cardio protect: 5

What do the screens show for `Cc1cc(NC(=O)NCc2ccccc2)c(=O)n(Cc2ccc(F)cc2)c1`?
Vif inh: 0; aDG glyco act: 0; ARNT TACC3 PPI: 48*; Glyco luc inh: -4; Cardio protect: -8

What do the screens show for `O=C(CN1C(=O)C2CC=CCC2C1=O)Nc1nc(-c2ccc(F)cc2)cs1` (stereo not given)?
Vif inh: 11; aDG glyco act: 0; ARNT TACC3 PPI: 6; Glyco luc inh: 1; Cardio protect: 58*

Results for CCc1nc(N2CCN(C(=O)c3ccco3)CC2)c2oc3ccccc3c2n1 ?
Vif inh: 0; aDG glyco act: 0; ARNT TACC3 PPI: 11; Glyco luc inh: 2; Cardio protect: 51*

How did O=C(C[C@@H]1C=C[C@H](NC(=O)Nc2cc(F)ccc2F)[C@H](CO)O1)NCc1ccncn1 do in these assays?
ARNT TACC3 PPI: -14

How did COc1ccc(S(=O)(=O)N(C(=O)C(C)C)c2ccc3oc(=O)sc3c2)cc1 do in these assays?
Vif inh: -2; aDG glyco act: 0; ARNT TACC3 PPI: 16; Glyco luc inh: 2; Cardio protect: 36

Results for C/C(=N/NC(=O)c1cccs1)c1c(C)[nH]n(-c2nc3ccccc3s2)c1=O ?
Vif inh: 6; aDG glyco act: 2; ARNT TACC3 PPI: 47*; Glyco luc inh: -10; Cardio protect: -23

How did C[C@@H]1CN([C@H](C)CO)C(=O)c2cc(-c3ccc(C(=O)N(C)C)cc3)cnc2O[C@@H]1CN(C)C do in these assays?
ARNT TACC3 PPI: -4

How did O=C(N/N=C/c1ccc([N+](=O)[O-])s1)c1ccccc1 do in these assays?
Vif inh: 0; aDG glyco act: 9.5*; ARNT TACC3 PPI: -3; Glyco luc inh: 1; Cardio protect: -4

How did O=C(Nc1ccccc1)c1ccc2nc(-c3ccco3)c(-c3ccco3)nc2c1 do in these assays?
Vif inh: -8; aDG glyco act: 0; ARNT TACC3 PPI: 47*; Glyco luc inh: 2; Cardio protect: 23

Results for O=C(c1cnn2c(C(F)F)cc(-c3ccccc3)nc12)N1CCOCC1 ?
Vif inh: -5; aDG glyco act: 0; ARNT TACC3 PPI: -7; Glyco luc inh: 3; Cardio protect: 4

What do the screens show for `Cc1ccc(N2CC(C(=O)NCc3n[nH]c(=O)c4ccccc34)CC2=O)cc1C` (stereo not given)?
Vif inh: inconclusive; aDG glyco act: 0; ARNT TACC3 PPI: 0; Glyco luc inh: 1; Cardio protect: 72*

How did COc1ccc(CN2C(=O)c3cccnc3C2=O)cc1S(=O)(=O)NCc1ccccc1 do in these assays?
Vif inh: 4; aDG glyco act: 0; ARNT TACC3 PPI: 48*; Glyco luc inh: 4; Cardio protect: 6

What do the screens show for `O=C(C[C@H]1C=C[C@H](NC(=O)NC2CCCCC2)[C@@H](CO)O1)NCc1ccc(Cl)cc1`?
ARNT TACC3 PPI: -5

What do the screens show for `CC(C)(C)S(=O)(=O)c1cnc(-c2ccccn2)nc1N`?
Vif inh: -1; aDG glyco act: 0; ARNT TACC3 PPI: 59*; Glyco luc inh: 2; Cardio protect: -1

Results for O=C(N/N=C/c1ccccn1)c1ccc(NC(=O)c2cccc([N+](=O)[O-])c2)cc1 ?
Vif inh: 0; aDG glyco act: 0; Glyco luc inh: 0; Cardio protect: 69*

What do the screens show for `COc1ccc(/C=C2\CN(Cc3ccccc3)C/C(=C\c3ccc(OC)c(O)c3)C2=O)cc1O`?
Vif inh: 59*; aDG glyco act: 0; ARNT TACC3 PPI: -2; Glyco luc inh: -20; Cardio protect: 61*

How did O=[N+]([O-])c1ccc(-c2nnc(-c3ccccc3)c(NCCCO)n2)cc1 do in these assays?
Vif inh: -4; aDG glyco act: 0; ARNT TACC3 PPI: -5; Glyco luc inh: 3; Cardio protect: -2

Results for COc1c(C=O)c2c(c(OC)c1OC)-c1ccc(OC)c(=O)cc1C(NC(C)=O)CC2 (stereo not given) ?
Vif inh: 90*; aDG glyco act: 0; ARNT TACC3 PPI: 9; Glyco luc inh: 10; Cardio protect: 10

Results for Cc1cc(-c2nnc3n2N=C(c2ccc(-c4ccccc4)cc2)CS3)n[nH]1 ?
Vif inh: -4; aDG glyco act: 2; ARNT TACC3 PPI: 10; Glyco luc inh: 37*; Cardio protect: 15

Results for COc1ccc(/C=N/NC(=O)c2ccn[nH]2)cc1COc1ccc(Cl)cc1 ?
Vif inh: 8; aDG glyco act: 0; Glyco luc inh: -5; Cardio protect: 63*
